Our source for the outcome and Potency values is PubChem BioAssay (Tox21).

Values without a mark were called inactive. Records with an inconclusive call do not appear. Activity calls are given as the source filed them. Unless noted, calls follow the shape of the dose curve; as a rule, active = well fitted curve in the direction sought with a large enough effect in the repeat runs; inconclusive = weak or mixed curves; inactive = no such curve, though single readings can be large; an effect the other way counts as inactive or inconclusive.

Assay [1] is described as follows: qHTS assay for small molecules that induce genotoxicity in human embryonic kidney cells expressing luciferase-tagged ATAD5 (AID 651632). Also: nearly all actives have a fitted effect of over 15% in size. The gist of the method:
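Test compounds were delivered by pin tool onto HEK293T reporter cells (2,000/well) expressing ATAD5 fused to luciferase. After 16 hr at 37C, 5% CO2, Amplite was added for 30 min at room temperature and luminescence was measured.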

Assay [2] is described as follows: qHTS assay for small molecule agonists of the p53 signaling pathway - cell viability (AID 651633; calls by dose curve;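 also: p53RE-bla HCT reporter cells with a stable beta-lactamase p53 reporter; nearly all actives have a fitted effect of over 30% in size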). The gist of the method:
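Viability counter-read: CellTiter-Glo luminescence (30 min, room temperature) in the same p53RE-bla plates. These plates had been exposed to compounds for 16 h at 37 C.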

A short description of assay [3]: qHTS assay for small molecules that induce genotoxicity in human embryonic kidney cells expressing luciferase-tagged ATAD5 - cell viability (AID 651634; calls by dose curve; also: nearly all actives have a fitted effect of over 25% in size). The gist of the method:
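Quantitative high-throughput format. HEK293T cells expressing ATAD5 fused to luciferase were plated at 2,000 cells/well and treated 15.5 hr with compound versus DMSO. Viability was determined by fluorescent live-cell protease substrate, 30 min at 37C.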

Assay [4] in a line: qHTS assay for small molecule disruptors of the mitochondrial membrane potential - cell viability (AID 720634; calls by dose curve; also: nearly all actives have a fitted effect of over 20% in size; also: potency is read from the fitted curve at half-maximal effect). In outline:
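Same-well counter-screen: following the MMP dye addition, CellTiter-Glo was added to 1 hr compound-treated HepG2 cells and luminescence read after 30 min at room temperature.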

The nature of assay [5]: qHTS assay for small molecule disruptors of the mitochondrial membrane potential (AID 720635). The gist of the method:
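Mitochondrial membrane potential tracked with Mito-MPS dye, red aggregates (ex 540/em 590 nm) against green monomers (ex 490/em 535 nm). Compound treatment 1 hr at 37C, dye 30 min in HepG2.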

The nature of assay [6]: qHTS assay to test for compound auto fluorescence at 590 nm (red) in HepG2 cells (AID 720674). The gist of the method: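 Red autofluorescence (Ex/Em 540/590 nm, Rose Bengal sodium equivalents) was measured in HepG2 cells, 2,000 per well in MEM plus 10% FBS, plated overnight at 37 C. Readings were taken 1 hr after adding 23 nL compound or DMSO, at 37 C and 5% CO2.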
Assay [7] in a line: qHTS assay to test for compound auto fluorescence at 535 nm (green) in HepG2 cells (AID 720675).
Assay [8] can be described thus: qHTS assay to test for compound auto fluorescence at 460 nm (blue) in HEK293 cells (AID 720678). The gist of the method: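 HEK293, 2,000 cells/well, 10% dialyzed FBS; attach 4-5 hr 37C; pin compound or DMSO; o/n 37C/5% CO2; fluorescence 405/460 nm; triamterene-equivalent units.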
The nature of assay [9]: qHTS assay to test for compound auto fluorescence at 590 nm (red) in HEK293 cells (AID 720679). In outline:
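Intensity at 540nm excitation and 590nm emission is reported as Rose Bengal sodium-equivalent autofluorescence. Measurements followed overnight exposure (37C, 5% CO2) of HEK293 cells, 2,000 per well, to 23 nL compound.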

The nature of assay [10]: qHTS assay to test for compound auto fluorescence at 535 nm (green) in HEK293 cells (AID 720680).
A short description of assay [11]: qHTS assay to test for compound auto fluorescence at 460 nm (blue) in HEK293 cell free culture (AID 720681). The gist of the method:
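Blue fluorescence (Ex 405/Em 460 nm, triamterene-equivalent) was read immediately after pin transfer of compound or DMSO into medium (DMEM, 10% FBS) without cells.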

Assay [12] in a line: qHTS assay to test for compound auto fluorescence at 535 nm (green) in HEK293 cell free culture (AID 720682). In outline:
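DMEM + 10% FBS, cell-free; cpd or DMSO pinned in; Ex485/Em535 read; output as fluorescein-equivalent signal.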

Assay [13] in a line: qHTS assay to test for compound auto fluorescence at 590 nm (red) in HEK293 cell free culture (AID 720683). In outline:
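Red-channel autofluorescence of compounds in culture medium (DMEM, 10% FBS), no cells, measured at 540/590 nm. Rose Bengal sodium is the reference fluorophore for equivalence.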

Assay [14] in a line: qHTS assay to test for compound auto fluorescence at 590 nm (red) in HepG2 cell free culture (AID 720684). The gist of the method:
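No cells present: MEM + 10% FBS only. Compound pinned in, red label read (540/590 nm). Activity = fluorescence equivalent to Rose Bengal sodium.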

Assay [15] has as its target Glucocorticoid receptor (Homo sapiens) (UniProt P04150). Briefly: qHTS assay to identify small molecule agonists of the glucocorticoid receptor (GR) signaling pathway (AID 720691; active = well fitted activation curve with a large enough effect in the signal ratio in the repeat runs, not every such curve was filed as active; the % refers to the signal ratio). As to conditions: GR-bla HeLa, beta-lactamase reporter ratio, 18 h; activation: at 62.4 µM (top of the series). In outline: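 A HeLa cervical cancer line expressing GR and a glucocorticoid response element-driven beta-lactamase gene is treated with compounds for 18 h; LiveBLAzer B/G FRET substrate is then applied and fluorescence read.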

Assay [16] has the same target. As to the kind of experiment: qHTS assay to identify small molecule antagonists of the glucocorticoid receptor (GR) signaling pathway (AID 720692; active = well fitted inhibition curve with a large enough effect in the signal ratio in the repeat runs, not every such curve was filed as active; the % refers to the signal ratio). In outline:
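GRE-bla HeLa line, dex-stimulated (5 nM final). Compound exposure 18 h, 37 C. Beta-lactamase FRET read after 2 h RT substrate.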

The nature of assay [17]: qHTS assay to test for compound auto fluorescence at 460 nm (blue) in HepG2 cell free culture (AID 720685). The gist of the method:
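Cell-free plates of MEM plus 10% FBS received 23 nL compound or DMSO vehicle; blue-channel (405/460 nm) intensity scored against triamterene as reference fluorophore.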

The nature of assay [18]: qHTS assay to test for compound auto fluorescence at 535 nm (green) in HepG2 cell free culture (AID 720686).
Assay [19] can be described thus: qHTS assay to test for compound auto fluorescence at 460 nm (blue) in HepG2 cells (AID 720687). The gist of the method: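 Blue-channel autofluorescence (Ex/Em 405/460 nm, triamterene-equivalent) was measured after 1 hr compound exposure at 37 C, 5% CO2. Cells were HepG2, plated overnight at 37 C in MEM plus 10% FBS.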

Chain of Glucocorticoid receptor (Homo sapiens) (P04150 whole entry, looked up): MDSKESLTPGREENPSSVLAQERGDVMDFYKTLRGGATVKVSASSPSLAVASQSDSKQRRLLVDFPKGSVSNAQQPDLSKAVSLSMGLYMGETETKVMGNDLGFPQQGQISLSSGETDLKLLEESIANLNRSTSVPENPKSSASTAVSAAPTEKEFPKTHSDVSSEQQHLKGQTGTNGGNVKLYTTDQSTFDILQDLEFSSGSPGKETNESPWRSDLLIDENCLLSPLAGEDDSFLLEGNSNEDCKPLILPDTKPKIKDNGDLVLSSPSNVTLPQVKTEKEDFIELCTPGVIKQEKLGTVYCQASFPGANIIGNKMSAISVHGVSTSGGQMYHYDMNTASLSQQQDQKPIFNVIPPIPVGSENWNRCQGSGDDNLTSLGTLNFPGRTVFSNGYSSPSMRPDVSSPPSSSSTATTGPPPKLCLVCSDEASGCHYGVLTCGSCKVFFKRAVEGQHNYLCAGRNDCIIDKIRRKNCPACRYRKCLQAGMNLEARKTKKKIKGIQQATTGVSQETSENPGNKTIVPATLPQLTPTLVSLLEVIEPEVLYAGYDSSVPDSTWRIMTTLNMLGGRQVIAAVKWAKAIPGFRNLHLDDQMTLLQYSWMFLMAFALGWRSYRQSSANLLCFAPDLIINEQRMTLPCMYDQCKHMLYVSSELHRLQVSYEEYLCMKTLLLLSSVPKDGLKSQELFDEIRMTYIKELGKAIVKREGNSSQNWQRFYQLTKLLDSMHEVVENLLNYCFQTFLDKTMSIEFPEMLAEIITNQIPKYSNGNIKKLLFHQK

With `CCCCCOC(C)=O`, the compound was classed as inactive in assay [1], in assay [6], in [7], in assay [8], in [9] and in assay [10]. Also, the call in [11], in assay [12], in assay [13] and in assay [14] was inactive. Also, the Potency entry in assay [2], in assay [3], in assay [4], in [5], in assay [15] and in assay [16] was “inactive” each time.

On to `CCCCCCCCCCCCOCCO`, for which the outcome in [1], in assay [6], in [7], in [8], in assay [9] and in [10] was inactive. Also, the call in assay [11], in [12], in assay [13], in [14], in assay [17] and in assay [18] was inactive. Besides, in assay [19], the result was inactive. Besides, the Potency entry in [2], in assay [3], in assay [4] and in [15] was “inactive” throughout.

`COc1ccc2cc([C@H](C)C(=O)O)ccc2c1`: the Potency result in assay [2], in assay [3] and in assay [4] was “inactive” each time. Also, the compound was called inactive in [6], in assay [7], in assay [8], in assay [9], in assay [10] and in [11]. Moreover, the result in [12], in assay [13], in assay [14], in assay [17] and in [18] was inactive.

Regarding `O=C(O)CCCCCCCCCCC(=O)O`, the outcome in assay [1], in assay [6], in assay [7], in assay [8], in assay [10] and in assay [11] was inactive. The compound was classed as inactive in assay [12], in assay [13], in assay [14] and in assay [17]. For the same compound, the Potency result in [2], in [3], in assay [4], in assay [5], in [15] and in assay [16] was “inactive” throughout.

On to `Cc1cccnc1`, for which the Potency result in assay [2], in assay [3], in assay [4] and in [5] was “inactive” in each case. For the same compound, the compound was called inactive in assay [6], in assay [7], in assay [8], in [10], in assay [11] and in assay [12]. For the same compound, the call in [13], in assay [14], in [17], in [18] and in [19] was inactive.

Turning to `COc1ccc(NC(C)=O)cc1N`, the Potency entry in assay [2], in assay [3], in assay [4], in [15] and in [16] was “inactive” each time. Besides, the outcome in assay [6], in assay [7], in assay [8], in assay [10], in assay [11] and in assay [12] was inactive. Also, the compound was classed as inactive in [13], in assay [14], in [17], in assay [18] and in assay [19].

For the compound `Cc1occc(=O)c1O`, the compound was classed as inactive in assay [1], in assay [6], in assay [7], in [8], in assay [9] and in assay [10]. The outcome in assay [11], in assay [12], in [13], in assay [14], in [17] and in assay [18] was inactive. Moreover, the Potency result in assay [2], in assay [3], in assay [4] and in assay [5] was “inactive” in each case.

As for `CC(c1cc2ccccc2s1)N(O)C(N)=O` (stereo not given), the Potency result in [3], in [15] and in assay [16] was “inactive” each time. Further, the Potency in [4] was 27.3 µM (active). Moreover, the compound was classed as inactive in [6], in assay [7], in assay [8], in assay [9], in [10] and in assay [11]. Besides, the compound was called inactive in [12], in assay [13], in [14], in assay [17] and in assay [19].
